High-throughput results from PubChem BioAssay.
NS1 function inh = inhibitors of influenza NS1 protein function. Potency, µM (highest dose often 46.1 µM), inactives show at the highest dose activity, positive = more growth. actives 0.4% (n = 270,000). AID 2326; calls by dose curve; further: actives are rising curves; nearly all actives have a fitted effect of over 50% in size
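OD600 was taken as the measure of yeast growth restored by compound in an NS1-expressing S. cerevisiae strain. Cells had been washed out of glucose medium and diluted 1:100 into galactose -URA medium, pH 6.0.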
Tb PYK inh = inhibitors of Trypanosoma brucei pyruvate kinase | actives 0.12% (n = 410,000) | AID 624173 | TbPYK enzyme, Kinase-Glo Plus ATP luminescence, 45 min | Q57TT1 | Potency, µM (series often up to 76.8 µM), for the others: at the top dose activity, negative = inhibition, most hits filed as inhibitors; further: on the % scale 0 is the no-effect control and ±100 the full control effect; nearly all actives have a fitted effect of over 50% in size
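Luminescence from Kinase-Glo Plus, added after a 45-minute room-temperature reaction, served as the end-point read-out. The enzyme and substrate were preincubated with compound before ADP (130 uM final) initiated turnover. Concentration-effect curves came from normalized qHTS data.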
RE007 growth inh = less growth of the S. pombe RE007 Vpr strain; S. pombe RE007 Vpr strain, BacTiter-Glo ATP luminescence, 24 h; Potency, µM (doses to about 92.2 µM), inactives show top-dose activity change, negative = less growth, actives largely listed as inhibitors; actives 0.21% (n = 360,000); AID 651644; active means well fitted falling curve with a large enough effect; inconclusive means small, poorly fitted or top-dose-only effect; inactive means no such curve, though single readings can be large or run the other way; further: on the % scale 0 is the no-effect control and ±100 the full control effect; nearly all actives have a fitted effect of over 50% in size
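Fission yeast RE007 carrying one integrated HIV-1 vpr copy, seeded at OD 0.01 in PMG+AL medium with 23 nL pinned compound. Grown 24 h at 30 degrees; viability read by BacTiter-Glo luminescence after 5 min.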
SARS PLP yeast = blocks SARS-CoV papain-like protease in a yeast assay. S. cerevisiae expressing SARS-CoV PLpro, growth rescue. actives 0.19% (n = 330,000). AID 485353. Potency, µM (series often up to 32.9 µM), without a hit: top-dose activity, positive = growth rescue, usual class: activators; calls by dose curve; further: 0% is about no effect; nearly all actives have a fitted effect of over 55% in size
Sm TGR inh = S. mansoni TGR enzyme inhibition; Q962Y6; purified TGR, DTNB reduction, TNB absorbance 405 nm; Potency, µM (series often up to 114 µM), without a hit: at the top dose activity change, negative = inhibition, usual class: inhibitors; actives 3% (n = 360,000); further: on the % scale 0 is the no-effect control and ±100 the full control effect; nearly all actives have a fitted effect of over 60% in size
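First, TGR (20 nM dispensed) and NADPH were mixed with compound. Second, a 15 min room-temperature incubation followed. Third, further NADPH and then DTNB were added to start the reaction. Finally, TNB absorbance was monitored kinetically.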
LmPK inhibitor = LmPK (Leishmania mexicana) enzyme inhibition; Q27686; purified LmPK, Kinase-Glo ATP luminescence, 1 h; Potency, µM (top dose mostly 57.5 µM), for the others: top-dose activity change, negative = inhibition, most hits filed as inhibitors; actives 0.37% (n = 290,000); AID 1721; further: on the % scale 0 is the no-effect control and ±100 the full control effect
Target sequence (Q27686 whole entry, looked up): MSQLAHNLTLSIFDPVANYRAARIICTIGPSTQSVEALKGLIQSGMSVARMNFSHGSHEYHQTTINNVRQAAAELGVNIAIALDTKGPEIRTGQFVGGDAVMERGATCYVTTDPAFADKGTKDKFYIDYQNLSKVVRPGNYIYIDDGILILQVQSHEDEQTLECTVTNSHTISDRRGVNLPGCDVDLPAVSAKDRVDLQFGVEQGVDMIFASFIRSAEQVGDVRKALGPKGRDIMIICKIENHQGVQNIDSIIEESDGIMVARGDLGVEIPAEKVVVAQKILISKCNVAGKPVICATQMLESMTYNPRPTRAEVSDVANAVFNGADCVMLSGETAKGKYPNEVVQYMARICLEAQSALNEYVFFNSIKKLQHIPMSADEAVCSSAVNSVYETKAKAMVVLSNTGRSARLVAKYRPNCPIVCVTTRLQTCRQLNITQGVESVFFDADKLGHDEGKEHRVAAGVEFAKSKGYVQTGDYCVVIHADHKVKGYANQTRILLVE
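Kinase-Glo luminescence read after 1 h RT reaction of 0.1 nM LmPK with 0.5 mM PEP and 0.1 mM ADP. Activity scaled between uninhibited and enzyme-free controls.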
The depositor's hits bear a star; ? = inconclusive; nt = no result given; [ ] = remark or other dose. A selection: hits, their analogues and other compounds. The true share with any hit is near 3.3%. Unless noted, the call rests on the fitted dose curve; in most records, active means well fitted curve in the direction sought with a large enough effect; inconclusive means small, poorly fitted or top-dose-only effect, or another doubt; inactive means no such curve, though single readings can be large; an effect the other way counts as inactive or inconclusive. Potency means the concentration at half of the fitted maximal effect.

SMILES	NS1 function inh	Tb PYK inh	RE007 growth inh	SARS PLP yeast	Sm TGR inh	LmPK inhibitor
Cc1nnc(SCC(=O)c2c(N)n(C)c(=O)n(C)c2=O)n1Cc1ccccc1	3%	-14%	8%	22µM*	6%	-4%
COc1cc(C(C(=O)NC2CCCC2)N(CCO)C(=O)Cn2nnc(-c3ccc(C)o3)n2)ccc1O (stereo not drawn)	1%	-2%	5%	-3%	45µM*	-1%
CN(C)S(=O)(=O)c1cccc(C(=O)NCc2ccco2)c1	?	-10%	-11%	1%	45µM*	-7%
COc1ccc(N2C(=O)CC(Sc3n[nH]c(-c4ccccc4)n3)C2=O)cc1 (stereo not drawn)	-66%	-20%	18µM*	-4%	0.32µM*	11%
COc1cc(O)c(C(=O)O)c(-c2cc(O)c(O)cc2C)c1	1%	10µM*	-3%	-2%	0.16µM*	?
N[C@@H](CCCCO)C(=O)O	0%	nt	nt	nt	nt	nt
COc1ccccc1CN(Cc1cc2cc3c(cc2[nH]c1=O)OCCO3)Cc1nnnn1Cc1ccco1	14%	?	-8%	-4%	?	4%
COc1ccccc1/C=C/C(=O)NCC(=O)N/N=C/c1ccc2c(c1)OCO2	nt	0%	-1%	-5%	5%	-2%
CCOC(=O)C(=Cc1ccc(-n2cncn2)cc1)C(=O)OCC	-1%	0%	-19%	-14%	16µM*	5%
CCc1ccc(NC(=O)C2CCN(S(=O)(=O)c3cccc(-c4noc(C)n4)c3)CC2)cc1	nt	-7%	nt	nt	1%	nt
CN(C)c1ccc(/C=C2\C(=O)NC(=O)N(Cc3ccc(F)cc3)C2=O)cc1	-3%	-17%	27%	-4%	0.79µM*	2%
COc1ccc(S(=O)(=O)N2CCCN(CC(=O)Nc3ccc(OC)c(Cl)c3)CC2)cc1	-33%	-4%	32%	-3%	32µM*	1%
CC(=O)c1cccc(NC(=S)NC(=O)c2cccc(Cl)c2)c1	-7%	-7%	23%	-12%	40µM*	0%
N/N=C1/c2ccccc2N[C@H]1OC(=O)Nc1cccc(Cl)c1	-44%	nt	nt	nt	nt	nt
CC(=O)Nc1cc(OC(C)=O)c2nonc2c1OC(C)=O	7%	-5%	-9%	-16%	8.9µM*	15%
CCc1sc(C(=O)N2CCc3ccccc32)cc1C	nt	-10%	-25%	-20%	8%	25µM*
O=C(c1ccccc1)c1nnc(-c2ccccc2F)o1	-1%	-25%	-23%	1%	-3%	14µM*
Cc1cc(C)cc(NC(=O)C(CC(C)C)NC(=O)C2CCCCC2)c1 (stereo not drawn)	nt	3%	nt	nt	8%	nt
COc1ccc(C(=O)NCC2(N3CCN(C)CC3)CCCCC2)cc1	nt	-6%	nt	nt	4%	nt
CCOc1ccc(OCC)c(C2C(C#N)=C(N)N(c3cccnc3)C3=C2C(=O)CC(C)(C)C3)c1 (stereo not drawn)	-3%	0%	-2%	7%	22µM*	-2%
CCCCC(CC)Cn1c(Oc2ccccc2)nc2c1c(=O)n(C)c(=O)n2C (stereo not drawn)	nt	0%	nt	nt	-3%	nt
Clc1ccc(/C=C\c2nc(Cl)c(-c3ccc(Cl)cc3)c(Cl)n2)cc1	-8%	nt	nt	nt	nt	nt
O=C(Cc1ccccc1)NC(Oc1ccccc1Cl)C(Cl)(Cl)Cl (stereo not drawn)	-16%	-5%	-12%	1%	32µM*	-3%
O=C(N/N=C/c1ccc(Br)s1)c1ccco1	-6%	-2%	-20%	-1%	1%	-4%
Cc1cc(S(=O)(=O)c2ccc([N+](=O)[O-])cn2)ccc1Br	nt	-10%	?	nt	nt	nt
SMILES	NS1 function inh	Tb PYK inh	RE007 growth inh	SARS PLP yeast	Sm TGR inh	LmPK inhibitor
COc1cc(-c2nc(Cn3nnc(C(=O)Nc4ccc(C)cc4C)c3C)c(C)o2)cc(OC)c1OC	nt	5%	nt	nt	10%	nt
CCN(CC)c1ccc(/C=C2\NC(=O)NC2=O)cc1	-4%	-5%	10%	6%	-7%	2%
CCOc1ccc(OCC)c(NC(=O)CCc2c(C)nc3c(c2C)c(=O)n(C)c(=O)n3C)c1	nt	-1%	nt	nt	-8%	nt
O=[N+]([O-])c1ccc(Sc2ncccn2)c([N+](=O)[O-])c1	-1%	4%	?	-5%	10µM*	3%
COC(=O)C1=C(c2ccc(C(C)=O)cc2)C[C@@H]2CC[C@H]1N2C(=O)NCC1CC1	nt	0%	14%	2%	22µM*	nt
CN(C)CCNc1oc(COc2cccc(Cl)c2)nc1C#N	-3%	5%	0%	-2%	35µM*	1%
Cc1ccnc(SCc2cn3c(C)cc(C)nc3n2)n1	nt	-4%	-11%	3%	-2%	9%
CCc1c(C)sc2c1CCN(Cc1cccc(OC)c1)C2c1ccccc1 (stereo not drawn)	nt	0%	nt	nt	31%	nt
CC(=O)N1N=C(c2c(-c3ccccc3)c3cc(Br)ccc3[nH]c2=O)CC1c1ccco1 (stereo not drawn)	13%	2%	2%	1%	13µM*	-1%
COc1ccc(C(=O)/C=C/c2ccc(O)cc2)cc1	-34%	-2%	-20%	-4%	-4%	-14%
CCn1c(SCC(=O)c2c(N)n(C)c(=O)n(C)c2=O)nnc1-c1ccccc1	-6%	nt	nt	-13%	-9%	-6%
Cn1c(=O)c2[nH]c(CCC(=O)O)nc2n(C)c1=O	8%	nt	nt	nt	nt	nt
CC1(C)CC(=O)C(C=Nc2ccccc2)=C(O)C1	2%	-10%	20µM*	8%	-9%	-4%
O=C(NCCc1csc(-c2cccnc2)n1)c1ccc(Br)o1	-36%	-20%	-10%	0%	28µM*	1%
CCOc1ccc(CNC(=O)c2ccc3c(c2)nc2n3CCCCC2)cc1	nt	-14%	nt	nt	-1%	nt
CC(C)N1C(=O)CC2(CC[N+](C)(CCOC(=O)C(c3ccccc3)c3ccccc3)CC2)C1=O (stereo not drawn)	11%	8%	63%	3%	50µM*	17%
Cc1ccc(/C=C2\NC(=S)NC2=O)cc1[N+](=O)[O-]	nt	-14%	3%	0%	1%	-3%
Cn1c(=O)c(C(=O)CN2CCCCCC2)c(N)n(Cc2ccccc2)c1=O	nt	2%	24%	0%	35µM*	4%
COc1ccc(OC)c(CNC(=O)c2nn(-c3ccc(OC)c(Cl)c3)c(=O)c3c2c2ccccc2n3C)c1	nt	2%	nt	nt	5%	nt
CN(C)c1ccc(C=C2C(=O)NC(=S)NC2=O)cc1	nt	32µM*	33%	nt	nt	nt
